From PubChem BioAssay AID1259313 (Sanford-Burnham Center for Chemical Genomics, 2017)
“And” between values parts separate entries of the source, which are not always exact repeats. Equal entries are not always repeated. Hit rate of the full screen: of about 340,000 compounds, about 8,500 (2.5%) were called active.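 How the source made its calls: active means melting temperature shift of at least 10% of the positive control shift, at one fixed dose; inactive means the rest.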 The sample as a whole holds a higher share of actives than the screen did.

These molecules were tested on Glutamate receptor ionotropic, NMDA 3A (GRIN3A) ligand-binding domain (assay: NR3A LBD thermal stabilization by compounds – biophysical, differential scanning fluorimetry, uHTS, primary screen (AID 1259313)). Details: at 25 µM, stronger effect = higher value, 0% = protein alone, 100% = glycine-bound protein.

Tm shift relative to glycine control, active:
O=C(/C(=C/c1cccc(Cl)c1)c1nc2ccccc2[nH]1)c1ccccc1 23%
Cc1ccc(S(=O)(=O)N(C)c2ccc(OCC(=O)OCc3ccc(C#N)cc3)cc2)cc1 12.6%
C#CCOCCOCCOCCNc1nc(N2CCN(C(=O)CCCCCCCCCCNC(=O)[C@H]([C@@H](C)CC)n3cc(CCCCN=C(N)N)nn3)CC2)nc(N2CCN(C(=O)CCCCCCCCCCNC(=O)[C@H](CO)n3cc(CCCSC)nn3)CC2)n1 17%
COc1cccc(/C=N/Nc2cc(C)nc(-c3ccccc3O)n2)c1O 30.6%
COc1ccc(/C=C/C(=O)c2ccc(NS(=O)(=O)c3ccc(C)cc3)cc2)cc1O 24.6%
O=C(Nc1ccccc1)Nc1nc2ccccc2s1 26.3%
OCCNc1nc2ccccc2n1-c1ncnc2sc3c(c12)CCC3 19.1%
CCOC(=O)C1=CN(Cc2ccc(Br)cc2)S(=O)(=O)N(C)C1C (stereo unspecified) 16.8%
C=CCc1cccc(/C=N/NC(=O)COc2ccc(-n3cnnn3)cc2)c1O 24.6%
O=C(O)C1CCCCC1C(=O)N1CCN(S(=O)(=O)c2ccc(F)cc2)CC1 (stereo unspecified) 14.4%
O=C1OCCN1C(=O)[C@H]1[C@H](c2ccc(F)cc2)C(c2ccccc2)=NN1c1ccc(Br)cc1 16%
COc1ccc(OC)c(C2C3=C(N=c4s/c(=C\c5cccc(O)c5)c(=O)n42)c2ccccc2CC3)c1 (stereo unspecified) 17.9%
COc1cccc(/C=N/NC(=O)c2[nH]nc3c2CCc2ccccc2-3)c1O 20.4%
CCNS(=O)(=O)c1ccc(NC(=O)Nc2cccc(C(F)(F)F)c2)cc1 38.8%
CCCOc1ccc(NC(=O)CC2C(=O)N(C)C(=S)N2Cc2ccc3c(c2)OCO3)cc1 (stereo unspecified) 23.2%
COc1ccc(NC(=O)c2cn(-c3ccccc3)nc2SC)cc1 18.1%
CC(C)c1ccc(Nc2nnc(SCC(=O)c3nnc(-c4ccccc4)o3)s2)cc1 19.9%
O=C(Nc1nc2ccccc2s1)c1ccc2c(c1)OCO2 12.1%
O=C(Nc1ccc(O)cc1)c1ccc(NC(=O)c2ccco2)cc1 25%
CCCCCCCCCCOC(=O)Cn1c(COc2cccc(OC)c2)[n+](C)c2ccccc21 17.8%

Tm shift relative to glycine control, inactive:
O=C(C(=O)N1CCc2ccccc2C1)c1c[nH]c2ccccc12 1.51%
CNC(=O)C1CCN(S(=O)(=O)c2c(C)noc2/C=C/c2cccc(C)c2)CC1 1.97%
CC(=O)Nc1ccc(CN2CCC(Oc3ccc(C(=O)N4CCCC4)cc3)CC2)cc1 0.37%
Cc1ccc(S(=O)(=O)N2CCN(C(=O)c3cc(S(=O)(=O)N4CCOCC4)ccc3F)CC2)cc1 -1.16%
Cc1cc(=O)oc2cc(OCC(=O)Nc3nnc(C4CC4)s3)ccc12 -0.86%
O=C(NCc1ccccc1Cl)C1CCCN1S(=O)(=O)c1ccc(F)cc1 (stereo unspecified) 2.13%
CC(C)n1cnc2c(Nc3cccc(Cl)c3)nc(N(CCO)CCCO)nc21 1.29%
CCOc1cccc(SCc2noc(C(=O)NC(C)C)c2C(=O)O)c1 -0.97%
O=C(NNC(=O)c1ccco1)Nc1ccccc1 1.84%
S=C(Nc1ccc(Br)cc1)NC1CCN(Cc2ccccc2)CC1 -2.33%
O=C(CN1C(=O)c2cccnc2Oc2ccc(Cl)cc21)NCCc1ccccc1 0.65%
N#Cc1c(N)sc2c1CCN(C(=O)OCc1ccccc1)C2 -2.92%
CCC(=O)Nc1sc(C(=O)Nc2ccccc2)c(C)c1C(=O)OC 2.03%
O=C(O)c1cccc(NC(=O)c2cc(-c3cccc(Cl)c3)nc3ccccc23)c1 -12.1%
O=[N+]([O-])c1ccc2[nH]c3c(c2c1)CCCC3O (stereo unspecified) 5.4%
Oc1ccc(-c2nc3ccccc3nc2-c2ccc(O)cc2O)c(O)c1 -6.22%
CCCOc1ccc(/C=N/NC(=O)C2CC2)c(OCCC)c1 0.85%
O=C(Nc1cccc(Cl)c1)c1cncn1-c1ccc(F)cc1 -0.7%
C=CCn1c(P(C)(=O)O)nc2ccccc21 -0.35% and 1.55%
c1ccc(COc2ccccc2CNCc2cccnc2)cc1 -0.7%
S=c1[nH]c2ccccc2c2ccccc12 -5.09%
CCOc1cc2[nH]c(=S)n(CCN3CCCCC3C)c(=O)c2cc1OCC (stereo unspecified) 0.59%
CC(NC(=O)C(=O)N/N=C/c1ccc(Cl)cc1)c1ccccc1 (stereo unspecified) -8.19%
COC(=O)c1nc(NC(=O)c2ccccc2)n[nH]1 -2.48%
COc1cc(/C=N/NC(=O)Nc2ccccc2)ccc1OCCOc1ccccc1C -1.19%
Nc1nc(SCc2ccc([N+](=O)[O-])cc2)c2ncn(C3OC(CO)C(O)C3O)c2n1 (stereo unspecified) 1.21%
O=C(NCC(O)c1ccc([N+](=O)[O-])cc1)C1CCCCC1 (stereo unspecified) -0.64%
COc1ccccc1NC(=O)CN(c1ccccc1OC)S(=O)(=O)c1ccccc1 0.31%
CC(C)C(=O)Nc1cccc(C(=O)Nc2ccc3c(c2)OCO3)c1 -22.3%
c1ccc(-c2cc(N3CCCCC3)c3ccccc3n2)cc1 0.96%
Cc1cc(C(=O)CC#N)c(C)n1CC(F)(F)F 0.49%
CC(C)C[C@H](NC(=O)N1CCn2c1nc1ccccc12)C(=O)NC1CC1 -0.74%
COc1cc(OC)c(S(=O)(=O)Nc2ccccc2C(=O)O)cc1S(=O)(=O)Nc1ccccc1C(=O)O 5.12%
O=c1cc(-c2ccccc2)[nH]c2cc(F)ccc12 -1.79%
COc1ccccc1N(CC(=O)Nc1c(C)n(C)n(-c2ccccc2)c1=O)S(=O)(=O)c1ccccc1 -1.61%
O=C(NC(=S)Nc1cccc(-c2ccc(CO)o2)c1)c1cccs1 -18.4%
O=C(COc1cccc(-n2cnnn2)c1)NCCC1=CCCCC1 -4.1%
Cc1ccc(OCC(=O)Nc2ccc(C(=O)O)cc2NC(=O)COc2ccc(C)c(C)c2)cc1C -0.84%
Cc1cc(C)c2nc(NC(=O)C3CCCO3)sc2c1 (stereo unspecified) -0.2%
Cc1nc(COc2cc3oc(=O)cc(C)c3cc2Cl)cs1 -0.26%
C#CCOCCOCCOCCNc1nc(N2CCN(C(=O)[C@H](C(C)C)n3cc(CCO)nn3)CC2)nc(N2CCN(C(=O)[C@H]([C@@H](C)CC)n3cc(CCCN=C(N)N)nn3)CC2)n1 1.78%
COc1ccc(-n2c(SCC(=O)NCc3ccco3)nnc2-c2c[nH]c3ccccc23)cc1 -3.71%
Oc1ccc(Br)cc1/C=N/Nc1ccccn1 -22%
NC(=O)C1(Nc2ccc(-c3ccccc3)cc2)CCCC1 2.37%
CCNc1nc(NC(C)C)nc(N2CC(=O)N(CC(=O)OCC)C2=N)n1 -4.17%
O=C(CN1C(=O)CC(c2ccccc2)S(=O)(=O)c2ccccc21)NC1CCCC1 (stereo unspecified) -2.04%
Cc1ccc(N2CC(C(=O)NCCS(=O)(=O)N3CCN(c4ccccc4)CC3)CC2=O)cc1 (stereo unspecified) 0.09%
O=C(CNS(=O)(=O)c1cccc(C(F)(F)F)c1)Nc1ccccc1F -1.13%
COc1ccc(/C(C)=N/NC(=O)c2ccc3nc[nH]c3c2)cc1 -1.41%
CCn1c(O)c(N=NC(=O)c2cccc(S(=O)(=O)N3CCCCC3)c2)c2ccccc21 -34.1%
O=C(Nc1ccccc1C(=O)N1CCOCC1)C1CCC(=O)N1C1CCCC1 (stereo unspecified) -0.29%
Cc1ccc(S(=O)(=O)N2CC(O)C[C@H]2C(=O)OCC(=O)Nc2ccc(N3CCOCC3)cc2)cc1C (stereo partly specified) 1.27%
COc1ccc(C(=O)Nc2cccc(S(C)(=O)=O)c2)cc1 4.52%
CN(C)Cc1c(O)ccc2occ(C(O)c3ccccc3)c12 (stereo unspecified) -0.8%
CCOC(=O)NN1C(=O)c2ccccc2NC1c1ccccc1O (stereo unspecified) 1.62%
COC(=O)c1ccc(C2C3=C(Nc4nnnn42)c2ccccc2OC3)cc1 (stereo unspecified) -8.44%
CC(C)c1cc(NCc2ccccn2)n2c(nc3ccccc32)c1C#N 1.69%
Brc1ccc(-c2nnc(-c3ccccc3)o2)o1 -0.09%
Cc1cc(Cl)c(S(=O)(=O)NCCC(=O)O)cc1OCC(N)=O -2.09%
CCOC(=O)CN(C(=O)COc1nc(C)cc(C)c1C#N)c1ccc(Cl)cc1 0.21%
O=C1CC(NNc2ccccc2)C(=O)N1c1cccc(Cl)c1 (stereo unspecified) -0.68%
COc1ccc2c(c1)OC(O)(C(F)(F)C(F)F)CC2=O (stereo unspecified) -0.91%
COCC(C)N=CC1=C(O)CC(C)(C)CC1=O (stereo unspecified) 1.32%
CCOc1ccc(Nc2nc(Cc3nnc(SCC(=O)c4ccc(C)cc4)o3)cs2)cc1 -12.6%
CC(C)(CNC(=O)CNC(=O)C1CCCCC1)N1CCOCC1 -1.27%
c1ccc(CN2CCC(N=C3NN=C(c4ccc5c(c4)OCCO5)CS3)CC2)cc1 -2.04%
COc1ccc(CCNC(=O)CN2C(=O)CCSc3ccccc32)c(OC)c1 -7.1%
COC(=O)C1(O)CC(C(C)C)=NN1C(=O)c1ccc(Cl)cc1 (stereo unspecified) -4.26%
CCOC(=O)CN1C(=O)C(=O)c2cc(C)ccc21 0.43%
NC(=O)C[C@@H]1NC(=O)CNC(=O)c2cc([N+](=O)[O-])cc(I)c2NCCC(C(N)=O)NC1=O (stereo partly specified) -1.1%
CC1(C)C/C(=C(/C#N)C(N)=O)CCO1 1.51%
Cc1ccc(C(=O)COC(=O)CCN2C(=O)C3C4CCC(C4)C3C2=O)cc1C (stereo unspecified) 1.5%
Cc1ccc2nsnc2c1NC(=O)c1ccccc1[N+](=O)[O-] -9.29%
COc1ccc(S(=O)(=O)N2CCCCCC2)cc1NC(=O)Cc1ccc(OC)c(OC)c1 0.44%
COc1ccc(F)cc1S(=O)(=O)NCC(c1ccc2c(c1)OCO2)N1CCN(C)CC1 (stereo unspecified) -1.98%
O=S(=O)(c1ccc(Cl)cc1)N1CCCN(c2ccc(C(F)(F)F)cn2)CC1 -4.38%
